Targets with a hit are over-represented here; the source holds about 7,900 in all. About 0.6% of all pairs of compound and target were hits.
Key:
Assay in all cases: log2 fold change, soluble protein after heating vs DMSO (PISA); higher = thermal stabilisation; K562 cells, 10 uM, 30 min; active = over 0.2 and 3.5 SD of the protein, either way, in both replicates (recomputed)
IRAK-1-4 Inhibitor I = compound: C1COCCN1CCN2C3=CC=CC=C3N=C2NC(=O)C4=CC(=CC=C4)[N+](=O)[O-] [IRAK-1-4 Inhibitor I]
Outline: (§1)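 K562 cells (2×10^6 cells/mL) were treated with 10 μM compound for 30 min, and aliquots were heated for 3 min over 48°C-58°C. Pooled aliquots were extracted in PBS with 0.5% NP-40 at 4°C, and the supernatant after 21,000xg for 90 min was measured by TMTpro 16plex LC-MS/MS with channel sums equalised. Reported thermal stability, relative to control samples and from duplicates, is a log2 fold change.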

ibrutinib = compound: C=CC(=O)N1CCC[C@@H](n2nc(-c3ccc(Oc4ccccc4)cc3)c3c(N)ncnc32)C1 [ibrutinib]
Outline: as §1

[1] = compound: CC(=O)c1cnc2ccc(-c3cc(Cl)c(O)c(Cl)c3)nc2c1N[C@H]1CC[C@H](CN(C)C)CC1
Outline: as §1

ralimetinib = compound: CC(C)(C)Cn1c(N)nc2ccc(-c3[nH]c(C(C)(C)C)nc3-c3ccc(F)cc3)nc21 [ralimetinib]
Outline: as §1

[2] = compound: CC(C)(O)CC(=O)NCCn1ccc2ncnc(Nc3ccc(Oc4cccc(C(F)(F)F)c4)c(Cl)c3)c21
Outline: as §1

[3] = compound: CC(C)C1=C2N=C(C=C(N2N=C1)NCC3=CC=CC=C3)NCCCCCCN
Outline: as §1

[4] = compound: CC(C)C[C@@H](C=O)NC(=O)[C@H](CC(C)C)NC(=O)[C@H](CC(C)C)NC(=O)OCc1ccccc1
Outline: as §1

pinometostat = compound: CC(C)N(C[C@H]1O[C@@H](n2cnc3c(N)ncnc32)[C@H](O)[C@@H]1O)[C@H]1C[C@@H](CCc2nc3cc(C(C)(C)C)ccc3[nH]2)C1 [pinometostat]
Outline: as §1

[5] = compound: CC1=C(C(CC(=O)N1)C2=CC=C(C=C2)C(F)(F)F)C(=O)NC3=C(C=C4C(=C3)C=NN4)F
Outline: as §1

[6] = compound: CC1=C(C2=C(C=C1)C(=O)C3=CC=CC=C3N2CCCN)C
Outline: as §1

Measured: log2 fold change

OAT (UniProt P04181)
active: [3] -0.245
inactive: IRAK-1-4 Inhibitor I 0.044 | ibrutinib -0.006 | [1] -0.044 | ralimetinib -0.053 | [2] -0.113 | [4] 0.007 | pinometostat -0.027 | [5] -0.006 | [6] -0.007

MPP1 (UniProt Q00013)
inactive: IRAK-1-4 Inhibitor I -0.073 | ibrutinib -0.047 | [1] -0.071 | ralimetinib 0.075 | [2] -0.087 | [3] -0.147 | [4] 0.023 | pinometostat 0.011 | [5] -0.023 | [6] 0.029

NDUFB8 (UniProt O95169)
UniProt O95169, sequence (O95169 whole entry, looked up): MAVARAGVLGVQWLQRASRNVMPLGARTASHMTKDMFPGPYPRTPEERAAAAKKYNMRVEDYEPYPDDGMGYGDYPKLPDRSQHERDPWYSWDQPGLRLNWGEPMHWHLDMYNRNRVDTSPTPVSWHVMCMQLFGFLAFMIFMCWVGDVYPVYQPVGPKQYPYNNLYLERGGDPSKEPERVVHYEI
inactive: IRAK-1-4 Inhibitor I 0.001 | ibrutinib -0.01 | [1] -0.004 | ralimetinib -0.063 | [3] -0.042 | [4] 0.059 | pinometostat 0.003 | [5] 0.081 | [6] 0.103
active: [2] -0.36

NCK1 (UniProt P16333)
inactive: IRAK-1-4 Inhibitor I -0.178 | ibrutinib -0.154 | [1] -0.252 | ralimetinib 0.044 | [2] -0.038 | [3] -0.283 | [4] 0.082 | pinometostat 0.076 | [5] 0.005 | [6] 0.039

NMT2 (UniProt O60551)
inactive: IRAK-1-4 Inhibitor I 0.006 | ibrutinib 0.064 | [1] -0.031 | ralimetinib -0.017 | [2] -0.022 | [3] -0.125 | [4] -0.019 | pinometostat 0.053 | [5] 0.037 | [6] 0.01

MKRN2 (UniProt Q9H000)
UniProt Q9H000, sequence (Q9H000 whole entry, looked up): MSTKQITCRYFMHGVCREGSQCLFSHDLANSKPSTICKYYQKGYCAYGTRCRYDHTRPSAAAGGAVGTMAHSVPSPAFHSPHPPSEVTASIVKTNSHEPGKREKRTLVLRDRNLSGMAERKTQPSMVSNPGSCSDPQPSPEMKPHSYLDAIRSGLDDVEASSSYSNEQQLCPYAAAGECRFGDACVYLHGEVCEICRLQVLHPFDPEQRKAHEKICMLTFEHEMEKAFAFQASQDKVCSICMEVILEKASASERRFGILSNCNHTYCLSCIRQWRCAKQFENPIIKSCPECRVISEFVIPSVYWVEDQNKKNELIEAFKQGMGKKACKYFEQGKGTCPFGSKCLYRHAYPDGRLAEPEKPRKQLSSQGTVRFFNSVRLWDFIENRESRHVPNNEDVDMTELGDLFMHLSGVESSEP
inactive: IRAK-1-4 Inhibitor I -0.063 | ibrutinib 0.026 | [1] -0.137 | ralimetinib 0.034 | [2] 0.017 | [3] 0.032 | [4] 0.089 | pinometostat 0.094 | [5] -0.017 | [6] -0.064

NELFB isoform 2 (UniProt Q8WX92)
inactive: IRAK-1-4 Inhibitor I -0.03 | ibrutinib -0.045 | [1] -0.144 | ralimetinib -0.067 | [2] -0.154 | [3] -0.112 | [4] 0.001 | pinometostat 0.022 | [5] 0.017 | [6] 0.042

NSUN2 (UniProt Q08J23)
active: [3] -0.314
inactive: IRAK-1-4 Inhibitor I -0.02 | ibrutinib -0.029 | [1] -0.165 | ralimetinib 0.062 | [2] -0.008 | [4] 0.026 | pinometostat 0.058 | [5] 0.008 | [6] -0.075

MRPS24 (UniProt Q96EL2)
inactive: IRAK-1-4 Inhibitor I -0.048 | ibrutinib 0.009 | [1] -0.071 | ralimetinib -0.086 | [2] -0.094 | [3] -0.159 | [4] 0.051 | pinometostat 0.002 | [5] -0.031 | [6] -0.227

NPEPPS (UniProt P55786)
active: [3] 0.254
inactive: IRAK-1-4 Inhibitor I 0.039 | ibrutinib 0 | [1] -0.013 | ralimetinib 0.021 | [2] -0.117 | [4] -0.035 | pinometostat -0.026 | [5] -0.01 | [6] 0.045

NCKAP1 isoform 2 (UniProt Q9Y2A7)
inactive: IRAK-1-4 Inhibitor I 0 | ibrutinib 0.002 | [1] -0.063 | ralimetinib 0.07 | [2] -0.038 | [3] -0.047 | [4] -0.037 | pinometostat 0.01 | [5] 0.017 | [6] -0.009

MINK1 (UniProt Q8N4C8)
inactive: IRAK-1-4 Inhibitor I -0.018 | ibrutinib 0.038 | ralimetinib -0.081 | [2] 0.053 | [3] 0.021 | [4] 0.044 | pinometostat 0.049 | [5] -0.017 | [6] 0.061
active: [1] -0.715

NUMA1 (UniProt Q14980)
active: [6] -0.58
inactive: IRAK-1-4 Inhibitor I -0.107 | ibrutinib -0.051 | [1] -0.123 | ralimetinib 0.149 | [2] 0.073 | [3] -0.173 | [4] -0.02 | pinometostat 0.202 | [5] -0.018

OXSR1 (UniProt O95747)
inactive: IRAK-1-4 Inhibitor I 0.014 | ibrutinib -0.022 | ralimetinib 0.045 | [2] -0.115 | [3] -0.111 | [4] -0.05 | pinometostat 0.026 | [5] 0.02 | [6] 0.106
active: [1] -0.341

NANS (UniProt Q9NR45)
inactive: IRAK-1-4 Inhibitor I 0.091 | ibrutinib -0.034 | [1] -0.01 | ralimetinib 0.015 | [2] -0.043 | [3] -0.006 | [4] -0.036 | pinometostat 0 | [5] 0.033 | [6] 0.065

NUP210 (UniProt Q8TEM1)
active: [3] -0.52
inactive: IRAK-1-4 Inhibitor I 0.005 | ibrutinib -0.025 | [1] -0.038 | ralimetinib -0.069 | [2] -0.176 | [4] -0.007 | pinometostat 0.001 | [5] 0.026 | [6] 0.047

NTMT1 (UniProt Q9BV86)
UniProt Q9BV86, sequence (Q9BV86 whole entry, looked up): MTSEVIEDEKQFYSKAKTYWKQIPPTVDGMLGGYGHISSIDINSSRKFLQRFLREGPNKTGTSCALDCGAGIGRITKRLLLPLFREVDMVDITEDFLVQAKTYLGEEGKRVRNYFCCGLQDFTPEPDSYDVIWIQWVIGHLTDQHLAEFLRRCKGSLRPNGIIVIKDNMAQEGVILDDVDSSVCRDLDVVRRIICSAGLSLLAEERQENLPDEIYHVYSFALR
inactive: IRAK-1-4 Inhibitor I 0 | ibrutinib 0.011 | [1] -0.046 | ralimetinib -0.02 | [2] -0.053 | [3] 0.095 | [4] -0.052 | pinometostat -0.029 | [5] -0.082 | [6] 0.157

MTOR (UniProt P42345)
inactive: IRAK-1-4 Inhibitor I -0.029 | ibrutinib -0.03 | [1] 0.183 | ralimetinib 0.011 | [2] -0.084 | [4] -0.002 | pinometostat 0.046 | [5] -0.044 | [6] 0.014
active: [3] -0.288

NCAPH (UniProt Q15003)
inactive: IRAK-1-4 Inhibitor I -0.124 | ibrutinib -0.045 | [1] 0.097 | ralimetinib 0.007 | [2] -0.094 | [3] -0.023 | [4] 0.02 | pinometostat 0.08 | [5] 0.017 | [6] -0.006

MRPS5 (UniProt P82675)
inactive: IRAK-1-4 Inhibitor I -0.071 | ibrutinib 0.057 | [1] -0.019 | ralimetinib 0 | [2] -0.088 | [3] -0.083 | [4] 0.078 | pinometostat 0.056 | [5] -0.112 | [6] -0.207

NPC1 (UniProt O15118)
UniProt O15118, sequence (O15118 whole entry, looked up): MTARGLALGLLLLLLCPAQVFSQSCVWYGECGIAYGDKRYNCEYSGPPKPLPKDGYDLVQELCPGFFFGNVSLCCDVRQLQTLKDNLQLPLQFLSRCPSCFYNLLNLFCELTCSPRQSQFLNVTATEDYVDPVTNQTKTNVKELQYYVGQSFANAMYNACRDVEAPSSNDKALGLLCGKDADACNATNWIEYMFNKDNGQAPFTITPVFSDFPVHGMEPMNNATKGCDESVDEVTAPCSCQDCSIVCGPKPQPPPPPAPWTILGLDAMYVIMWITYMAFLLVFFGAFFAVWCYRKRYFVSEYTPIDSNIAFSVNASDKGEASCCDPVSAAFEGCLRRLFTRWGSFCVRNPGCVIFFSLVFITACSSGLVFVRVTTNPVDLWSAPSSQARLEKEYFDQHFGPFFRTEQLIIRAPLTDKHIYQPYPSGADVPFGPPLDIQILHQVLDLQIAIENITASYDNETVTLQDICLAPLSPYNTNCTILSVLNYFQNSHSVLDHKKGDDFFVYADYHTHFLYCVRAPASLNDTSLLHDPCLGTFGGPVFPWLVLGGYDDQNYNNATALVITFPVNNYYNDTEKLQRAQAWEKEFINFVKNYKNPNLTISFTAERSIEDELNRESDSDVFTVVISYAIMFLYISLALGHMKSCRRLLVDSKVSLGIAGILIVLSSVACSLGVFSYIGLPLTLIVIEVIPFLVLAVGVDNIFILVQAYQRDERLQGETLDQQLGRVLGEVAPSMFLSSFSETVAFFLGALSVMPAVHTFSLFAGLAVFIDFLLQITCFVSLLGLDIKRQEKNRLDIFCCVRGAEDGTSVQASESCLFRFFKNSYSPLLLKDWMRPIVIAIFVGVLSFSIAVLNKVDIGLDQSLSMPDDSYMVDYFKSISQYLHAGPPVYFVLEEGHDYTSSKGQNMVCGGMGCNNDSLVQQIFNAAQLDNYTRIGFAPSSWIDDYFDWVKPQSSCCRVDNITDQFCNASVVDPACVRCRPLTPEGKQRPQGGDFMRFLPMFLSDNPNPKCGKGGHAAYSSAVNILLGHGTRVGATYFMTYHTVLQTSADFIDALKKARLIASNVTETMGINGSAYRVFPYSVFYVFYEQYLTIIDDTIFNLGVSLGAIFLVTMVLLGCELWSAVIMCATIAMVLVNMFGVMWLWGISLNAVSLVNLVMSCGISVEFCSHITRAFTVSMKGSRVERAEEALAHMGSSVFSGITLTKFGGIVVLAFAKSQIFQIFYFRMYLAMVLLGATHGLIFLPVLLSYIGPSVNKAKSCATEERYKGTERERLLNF
inactive: IRAK-1-4 Inhibitor I 0.014 | ibrutinib 0.03 | [1] 0.031 | ralimetinib -0.041 | [2] 0.028 | [3] -0.184 | [4] 0.006 | pinometostat -0.055 | [5] 0.078 | [6] -0.147

NFE2 (UniProt Q16621)
UniProt Q16621, sequence (Q16621 whole entry, looked up): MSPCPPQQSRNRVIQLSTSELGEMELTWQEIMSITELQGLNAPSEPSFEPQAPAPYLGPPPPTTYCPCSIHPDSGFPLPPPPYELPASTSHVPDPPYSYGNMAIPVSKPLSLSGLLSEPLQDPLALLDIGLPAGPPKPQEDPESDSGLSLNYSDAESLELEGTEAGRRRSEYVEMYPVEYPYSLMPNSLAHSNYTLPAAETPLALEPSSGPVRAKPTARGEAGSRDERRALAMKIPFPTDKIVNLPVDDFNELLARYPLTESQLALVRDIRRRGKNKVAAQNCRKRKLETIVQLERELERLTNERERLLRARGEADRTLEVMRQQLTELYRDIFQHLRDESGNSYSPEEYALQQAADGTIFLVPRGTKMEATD
active: [6] -0.285
inactive: IRAK-1-4 Inhibitor I 0.053 | ibrutinib -0.039 | [1] 0.016 | ralimetinib -0.06 | [2] 0.01 | [3] -0.119 | [4] 0.184 | pinometostat -0.001 | [5] 0.037

NDUFB7 (UniProt P17568)
inactive: IRAK-1-4 Inhibitor I 0.012 | ibrutinib 0.008 | [1] 0.007 | ralimetinib 0.079 | [2] -0.034 | [3] -0.002 | [4] -0.055 | pinometostat -0.017 | [5] 0.014 | [6] 0.004

OTUD4 (UniProt Q01804)
inactive: IRAK-1-4 Inhibitor I 0.007 | ibrutinib 0.008 | [1] -0.029 | ralimetinib 0.1 | [2] 0.013 | [3] 0.035 | [4] 0.052 | pinometostat 0.128 | [5] -0.033 | [6] 0.244

NOP56 (UniProt O00567)
inactive: IRAK-1-4 Inhibitor I -0.03 | ibrutinib 0.025 | [1] 0.015 | ralimetinib 0.082 | [2] 0.108 | [3] 0.202 | [4] 0.234 | pinometostat 0.198 | [5] 0.086 | [6] 0.187

MYH11 isoform 2 (UniProt P35749)
UniProt P35749, sequence (P35749 whole entry, looked up): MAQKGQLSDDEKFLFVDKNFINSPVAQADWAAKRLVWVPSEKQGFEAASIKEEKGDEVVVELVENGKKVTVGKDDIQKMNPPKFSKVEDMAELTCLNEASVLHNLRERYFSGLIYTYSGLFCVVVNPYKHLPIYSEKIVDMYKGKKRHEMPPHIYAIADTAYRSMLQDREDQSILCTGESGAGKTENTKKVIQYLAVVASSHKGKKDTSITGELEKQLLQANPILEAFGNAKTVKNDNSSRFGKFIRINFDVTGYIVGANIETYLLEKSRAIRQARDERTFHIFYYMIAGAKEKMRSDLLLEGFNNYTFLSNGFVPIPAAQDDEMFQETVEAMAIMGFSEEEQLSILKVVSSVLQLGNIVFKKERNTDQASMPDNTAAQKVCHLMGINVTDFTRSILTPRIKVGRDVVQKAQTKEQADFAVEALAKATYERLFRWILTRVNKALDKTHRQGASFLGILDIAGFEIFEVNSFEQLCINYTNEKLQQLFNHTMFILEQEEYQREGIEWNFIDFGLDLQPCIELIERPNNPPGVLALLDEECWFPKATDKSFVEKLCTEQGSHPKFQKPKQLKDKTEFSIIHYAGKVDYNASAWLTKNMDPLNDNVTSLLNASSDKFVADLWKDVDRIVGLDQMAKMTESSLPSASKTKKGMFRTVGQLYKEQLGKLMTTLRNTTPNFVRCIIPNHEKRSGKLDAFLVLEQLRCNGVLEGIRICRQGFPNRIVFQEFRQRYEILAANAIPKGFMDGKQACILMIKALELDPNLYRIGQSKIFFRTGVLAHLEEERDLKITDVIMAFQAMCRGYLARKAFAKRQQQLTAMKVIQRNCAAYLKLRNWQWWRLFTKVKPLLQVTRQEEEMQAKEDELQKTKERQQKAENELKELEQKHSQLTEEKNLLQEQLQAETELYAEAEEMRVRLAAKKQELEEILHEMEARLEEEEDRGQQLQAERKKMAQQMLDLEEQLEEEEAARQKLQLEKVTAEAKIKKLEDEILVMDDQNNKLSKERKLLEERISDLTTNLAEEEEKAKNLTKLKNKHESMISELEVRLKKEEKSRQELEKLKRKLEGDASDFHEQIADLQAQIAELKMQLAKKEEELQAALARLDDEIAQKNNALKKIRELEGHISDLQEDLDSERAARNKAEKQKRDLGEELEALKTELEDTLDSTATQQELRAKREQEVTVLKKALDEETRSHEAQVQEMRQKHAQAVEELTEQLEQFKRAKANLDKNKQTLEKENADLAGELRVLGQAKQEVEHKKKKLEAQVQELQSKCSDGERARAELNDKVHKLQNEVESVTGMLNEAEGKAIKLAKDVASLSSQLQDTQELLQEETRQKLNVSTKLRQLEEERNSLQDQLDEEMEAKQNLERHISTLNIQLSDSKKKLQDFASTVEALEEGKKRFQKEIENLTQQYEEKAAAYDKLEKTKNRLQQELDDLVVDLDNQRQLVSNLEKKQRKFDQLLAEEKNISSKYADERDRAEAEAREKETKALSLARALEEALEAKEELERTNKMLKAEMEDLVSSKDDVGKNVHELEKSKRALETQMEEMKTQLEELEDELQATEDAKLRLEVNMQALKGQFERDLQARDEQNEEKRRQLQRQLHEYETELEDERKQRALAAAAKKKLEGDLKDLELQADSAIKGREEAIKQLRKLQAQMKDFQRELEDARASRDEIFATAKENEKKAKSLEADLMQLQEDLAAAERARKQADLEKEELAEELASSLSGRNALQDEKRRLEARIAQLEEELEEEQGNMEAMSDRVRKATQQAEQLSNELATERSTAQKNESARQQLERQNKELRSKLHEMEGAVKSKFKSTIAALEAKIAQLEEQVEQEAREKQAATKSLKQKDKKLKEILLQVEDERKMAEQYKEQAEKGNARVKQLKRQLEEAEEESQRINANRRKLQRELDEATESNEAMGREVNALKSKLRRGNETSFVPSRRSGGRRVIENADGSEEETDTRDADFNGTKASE
inactive: IRAK-1-4 Inhibitor I 0.035 | ibrutinib -0.013 | [1] 0.028 | ralimetinib -0.016 | [2] -0.107 | [3] 0.056 | [4] -0.002 | pinometostat -0.042 | [5] 0.027 | [6] -0.024

MRPS25 (UniProt P82663)
inactive: IRAK-1-4 Inhibitor I -0.059 | ibrutinib 0.12 | [1] -0.021 | ralimetinib -0.007 | [2] 0.074 | [3] -0.071 | [4] 0.017 | pinometostat -0.018 | [5] -0.106 | [6] -0.091

NFX1 (UniProt Q12986)
inactive: IRAK-1-4 Inhibitor I -0.028 | ibrutinib 0.083 | [1] -0.002 | ralimetinib 0.178 | [2] 0.099 | [3] -0.051 | [4] 0.227 | pinometostat 0.182 | [5] 0.011 | [6] -0.043

NOP58 (UniProt Q9Y2X3)
UniProt Q9Y2X3, sequence (Q9Y2X3 whole entry, looked up): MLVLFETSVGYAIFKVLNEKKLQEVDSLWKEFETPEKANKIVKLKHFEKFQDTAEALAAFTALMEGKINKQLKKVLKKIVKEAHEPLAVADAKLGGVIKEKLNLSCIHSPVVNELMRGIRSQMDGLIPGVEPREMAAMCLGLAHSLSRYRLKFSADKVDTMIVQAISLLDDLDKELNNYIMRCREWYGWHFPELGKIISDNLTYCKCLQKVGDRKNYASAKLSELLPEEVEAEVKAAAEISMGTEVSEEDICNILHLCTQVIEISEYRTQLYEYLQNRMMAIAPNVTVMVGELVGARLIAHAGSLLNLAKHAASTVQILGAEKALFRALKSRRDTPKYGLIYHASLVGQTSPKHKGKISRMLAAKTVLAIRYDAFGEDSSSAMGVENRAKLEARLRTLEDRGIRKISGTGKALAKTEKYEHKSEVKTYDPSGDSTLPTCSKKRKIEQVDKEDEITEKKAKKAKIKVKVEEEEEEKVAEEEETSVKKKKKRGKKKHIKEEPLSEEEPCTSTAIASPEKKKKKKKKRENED
inactive: IRAK-1-4 Inhibitor I -0.06 | ibrutinib 0.039 | [1] -0.117 | ralimetinib -0.008 | [2] 0.06 | [3] 0.052 | [4] 0.117 | pinometostat 0.128 | [5] -0.035 | [6] -0.029

MRPS27 isoform 2 (UniProt Q92552)
inactive: IRAK-1-4 Inhibitor I -0.116 | ibrutinib 0.019 | [1] -0.002 | ralimetinib 0.069 | [2] -0.104 | [3] -0.161 | [4] -0.011 | pinometostat -0.022 | [5] -0.021 | [6] -0.06
